PubChem BioAssay (NCATS)
Records with an inconclusive call do not appear. Entries that show only a call come without a potency. Activity calls are given as the source filed them. Calls come from the whole dose curve; as a rule, active = well fitted curve in the direction sought with a large enough effect; inconclusive = small, poorly fitted or top-dose-only effect, or another doubt; inactive = no such curve, though single readings can be large; an effect the other way counts as inactive or inconclusive.

Tests used:
[1] = molecular target: Voltage-gated inwardly rectifying potassium channel KCNH2 (Homo sapiens) (UniProt Q12809); assay: qHTS Assay for Small Molecule Inhibitors of the Human hERG Channel Activity (AID 588834);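 note: top concentration of the series differs between compounds; lower thallium flux fluorescence means stronger hERG block; nearly all actives have a fitted effect of over 50% in size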
How it was run: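 Homogeneous FluxOR thallium flux assay using hERG-expressing U2OS cells (BacMam). Compound treatment about 10 minutes preceded stimulation; reduced fluorescence taken as channel block.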

[2] = Cytotoxicity counterscreen for NFkB agonists and antagonists (AID 624476); details: NFkB reporter cell line viability counterscreen;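 note: potency is the fitted concentration of half-maximal effect; cells exposed to compound for 48 hours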

Sequence of Voltage-gated inwardly rectifying potassium channel KCNH2 (Homo sapiens) (Q12809 whole entry, looked up): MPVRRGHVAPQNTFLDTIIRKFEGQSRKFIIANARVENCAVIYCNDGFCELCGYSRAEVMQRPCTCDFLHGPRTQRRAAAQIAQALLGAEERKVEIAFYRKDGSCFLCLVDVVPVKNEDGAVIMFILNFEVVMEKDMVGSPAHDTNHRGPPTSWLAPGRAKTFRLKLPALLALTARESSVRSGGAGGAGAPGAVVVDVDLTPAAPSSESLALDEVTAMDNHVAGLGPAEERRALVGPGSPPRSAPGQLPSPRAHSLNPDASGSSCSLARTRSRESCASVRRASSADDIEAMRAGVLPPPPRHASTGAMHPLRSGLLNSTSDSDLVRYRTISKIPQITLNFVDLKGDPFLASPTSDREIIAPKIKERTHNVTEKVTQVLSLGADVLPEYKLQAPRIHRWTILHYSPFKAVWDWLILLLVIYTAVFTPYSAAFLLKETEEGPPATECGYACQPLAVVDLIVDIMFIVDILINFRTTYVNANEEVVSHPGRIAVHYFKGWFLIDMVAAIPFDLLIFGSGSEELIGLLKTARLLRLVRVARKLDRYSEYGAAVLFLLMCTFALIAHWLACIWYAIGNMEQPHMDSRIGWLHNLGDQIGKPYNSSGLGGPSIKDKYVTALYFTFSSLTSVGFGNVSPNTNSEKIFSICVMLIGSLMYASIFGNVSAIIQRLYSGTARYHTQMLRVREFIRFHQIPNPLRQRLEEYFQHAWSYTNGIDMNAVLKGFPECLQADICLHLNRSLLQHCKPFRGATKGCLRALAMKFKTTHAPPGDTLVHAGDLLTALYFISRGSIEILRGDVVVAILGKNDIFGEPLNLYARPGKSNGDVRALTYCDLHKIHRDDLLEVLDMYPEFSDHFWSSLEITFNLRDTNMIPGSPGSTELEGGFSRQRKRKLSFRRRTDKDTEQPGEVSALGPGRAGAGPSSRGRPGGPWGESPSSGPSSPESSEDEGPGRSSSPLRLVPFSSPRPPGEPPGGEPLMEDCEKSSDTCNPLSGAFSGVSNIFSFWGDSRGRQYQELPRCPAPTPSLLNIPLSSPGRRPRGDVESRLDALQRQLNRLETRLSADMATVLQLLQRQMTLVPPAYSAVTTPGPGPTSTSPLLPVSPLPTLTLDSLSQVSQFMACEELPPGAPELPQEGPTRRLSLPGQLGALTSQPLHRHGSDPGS

Cc1cc(O)c2c(c1)C(=O)c1cccc(O)c1C2=O
outcome [1]: inactive

N=c1ccn2c(n1)O[C@H]1[C@@H](O)[C@@H](CO)O[C@H]12
outcome [1]: inactive

COc1cc2c(cc1OC)[C@@H]1C(=O)c3ccc4c(c3O[C@@H]1CO2)C=CC(C)(C)O4
Potency [2]: 26.4 µM (active)

Cn1c(Nc2ccc(C(F)(F)F)cc2)nc2cc(Oc3ccnc(-c4ncc(C(F)(F)F)[nH]4)c3)ccc21
Potency [2]: 20.9 µM (active)
